Hits are enriched below; roughly 12% of the tested compounds scored in any of these assays.
BAZ2B inh: blocks human BAZ2B. Q9UIF8. Potency, µM (highest dose often 114 µM), usual class: inhibitors. 4.4% of 360,000 active. AID 504333. AlphaScreen BAZ2B-H3K14Ac peptide displacement; also: nearly all actives have a fitted effect of over 60% in size
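Protein-peptide AlphaScreen: BAZ2B 50 nM, b-H3K14Ac 50 nM, 1x PBS pH 7.4 + 0.01% Tween-20. Preincubation 30 min RT; cpd 30 min RT (top 110 uM); beads 20 min RT, light-protected.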
PLK1 PBD inh: inhibitors of human PLK1 polo-box domain binding | Plk1 PBD binding of FITC phosphopeptide, fluorescence polarization | Potency, µM, usual class: inhibitors | 2.8% of 360,000 active | AID 720504; also: series mostly up to about 57 µM; nearly all actives have a fitted effect of over 65% in size
JMJD2A Tudor inh: JMJD2A Tudor domain (human) inhibition | O75164 | AlphaScreen JMJD2A-Tudor / H3K4me3 peptide binding | Potency, µM (doses to about 114 µM), actives largely listed as inhibitors | 4.4% of 390,000 active | AID 504339; also: nearly all actives have a fitted effect of over 50% in size
HP1b chromo inh: HP1-beta chromodomain-methylated histone interaction inhibition; 0.56% of 390,000 active; Potency, µM (series often up to 114 µM), hits mostly inhibitors; AlphaScreen HP1-beta / biotin-H3K9me3 peptide binding; AID 540317; P83916; also: nearly all actives have a fitted effect of over 70% in size
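AlphaScreen: HP1-beta (50 nM) preformed 30 min with biotin-H3(1-18)K9me3 peptide (50 nM) in PBS pH 7.4, 0.01% Tween-20. Compound added for 30 min at RT, then streptavidin donor/nickel chelate acceptor beads (10 ug/mL) for 30 min.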
Sfp inh: inhibitors of Bacillus subtilis Sfp phosphopantetheinyl transferase. Q9F4F7. Biochemical Sfp PPTase activity, qHTS. Potency, µM, hits mostly inhibitors. 3.5% of 310,000 active. AID 1490;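 also: the enzyme is Sfp with the accession as filed and its product quenches rhodamine fluorescence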
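Step 1, compound plus 15 nM Sfp-PPTase, 15 min, room temperature. Step 2, add rhodamine-CoA (5 uM) and BHQ-2-YbbR (12.5 uM). Step 3, read 525/598 nm fluorescence at 0 and 30 min.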
G9a inh: G9a (human) methyltransferase inhibition; G9a H3K9 monomethylation, AlphaScreen, 2 h; 8.8% of 350,000 active; Potency, µM (doses to about 102 µM), most hits filed as inhibitors; Q96KQ7; also: nearly all actives have a fitted effect of over 75% in size
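AlphaScreen detection with an anti-monomethyl H3K9 antibody quantified product after a 2 h room-temperature reaction containing 500 nM biotinylated H3K9 peptide, 20 µM SAM and 20 nM enzyme, which had been preincubated 15 min with compound.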
Hits are given with their value; [ ] = remark or other dose. Calls follow the shape of the dose curve; as a rule, active = well fitted curve in the direction sought with a large enough effect; inconclusive = small, poorly fitted or top-dose-only effect, or another doubt; inactive = no such curve, though single readings can be large; an effect the other way counts as inactive or inconclusive.

COc1ccc(CN2CCN(Cc3ccccc3F)CC2)cc1OC was read as BAZ2B inh 35µM, PLK1 PBD inh inactive, JMJD2A Tudor inh 5.6µM, HP1b chromo inh inconclusive, Sfp inh inconclusive and G9a inh 8.9µM.
For CC1CCCN(S(=O)(=O)c2ccc(NC(=O)CN3CCN(C)CC3)cc2)C1 (stereo unspecified) the results were BAZ2B inh 79µM, PLK1 PBD inh inactive, JMJD2A Tudor inh inconclusive, HP1b chromo inh inactive, Sfp inh inconclusive and G9a inh inconclusive.
Screening CCn1nnnc1SCC(=O)c1ccc2c(c1)OCCO2 returned BAZ2B inh inactive, PLK1 PBD inh inactive, JMJD2A Tudor inh inactive, HP1b chromo inh inactive, Sfp inh inactive and G9a inh inactive.
Screening Cc1ccc(/C=C/C(=O)N2CCc3ccccc32)o1 returned BAZ2B inh 45µM, PLK1 PBD inh inconclusive, JMJD2A Tudor inh 40µM, HP1b chromo inh 45µM, Sfp inh 28µM and G9a inh 22µM.
Cc1ccc(Nc2nc(C)cc(C)n2)c(C(=O)O)c1 was read as BAZ2B inh inactive, JMJD2A Tudor inh inactive, HP1b chromo inh inactive and G9a inh 8.91µM.
For Cc1ccc(/C=C(/C#N)C(=O)NC(C)c2ccccc2)o1 (stereo unspecified) the results were BAZ2B inh inactive, PLK1 PBD inh inactive, JMJD2A Tudor inh inactive, HP1b chromo inh inactive, Sfp inh 22µM and G9a inh inactive.
Screening O=C(Nc1nnc([C@@H]2O[C@H](CO)[C@@H](O)[C@H]2O)s1)Nc1ccccc1C(F)(F)F returned PLK1 PBD inh inactive.
Cc1nc(NC(=O)c2ccccc2)sc1-c1csc(NCCc2ccccc2)n1 was read as BAZ2B inh inconclusive, PLK1 PBD inh inactive, JMJD2A Tudor inh inconclusive, HP1b chromo inh inactive, Sfp inh inactive and G9a inh 39.8µM.
For CCN(CC(=O)Nc1ccc(NC(C)=O)cc1)C(=O)/C=C/c1cn(-c2ccccc2)nc1-c1cccs1 the results were BAZ2B inh inactive, PLK1 PBD inh inactive, JMJD2A Tudor inh inactive, HP1b chromo inh inactive and G9a inh 32µM.
For CCOc1ccc2oc(C(=O)N(C)CCc3ccc(OC)c(OC)c3)c(C)c2c1 the results were BAZ2B inh inactive, PLK1 PBD inh inactive, JMJD2A Tudor inh inactive, HP1b chromo inh inactive and G9a inh inactive[12.7 µM].
CCC(C)c1cc([N+](=O)[O-])cc([N+](=O)[O-])c1OC(C)=O (stereo unspecified) was read as Sfp inh inactive.
CCOC(=O)CC(NS(=O)(=O)c1ccc2[nH]c3c(c2c1)CCCC3)c1ccccc1Cl (stereo unspecified) was read as BAZ2B inh 35µM, JMJD2A Tudor inh 35µM, HP1b chromo inh inconclusive and G9a inh 6.3µM.
CCCCN1C(=O)C(CC(=O)NCCN2CCOCC2)CC(C(=O)N(CC)CC)=C1C (stereo unspecified) was read as PLK1 PBD inh inactive.
For Cc1nc(SCC(O)CCl)c([N+](=O)[O-])[nH]1 (stereo unspecified) the results were BAZ2B inh inactive, PLK1 PBD inh inactive, JMJD2A Tudor inh inactive, HP1b chromo inh inactive, Sfp inh inactive and G9a inh inconclusive.
For CC(C)(C)N=Cc1c(O)ccc2oc3c(c12)CCCC3 the results were BAZ2B inh inactive, PLK1 PBD inh inconclusive, JMJD2A Tudor inh inconclusive, HP1b chromo inh inactive, Sfp inh inactive and G9a inh inactive.
For COc1cc(OC)c(N(C)C(=O)CCNC(=O)Cn2cnc3ccccc3c2=O)cc1Cl the results were BAZ2B inh inactive, PLK1 PBD inh inactive, JMJD2A Tudor inh inactive, HP1b chromo inh inactive, Sfp inh inactive and G9a inh inactive[12.7 µM].
CN1CCN(S(=O)(=O)c2cccc(C(=O)Nc3ccccc3N3CCCC3)c2)CC1 was read as BAZ2B inh inactive, PLK1 PBD inh inactive, JMJD2A Tudor inh inactive, HP1b chromo inh inactive, Sfp inh inactive and G9a inh inconclusive.
`O=S(=O)(Nc1nc2ccccc2nc1Nc1ccc2c(c1)OCCO2)c1cccs1` gave BAZ2B inh 50µM, PLK1 PBD inh inactive, JMJD2A Tudor inh inconclusive, HP1b chromo inh inactive, Sfp inh inactive and G9a inh inconclusive.
`NC(=S)NN=C(c1ccc(Br)cc1)C1CC1` gave PLK1 PBD inh inactive, JMJD2A Tudor inh 0.79µM and HP1b chromo inh inconclusive.
For Cc1cc(C)c2c(CC(=O)Nc3nnc(C(C)C)s3)coc2c1 the results were BAZ2B inh inactive, JMJD2A Tudor inh inactive, HP1b chromo inh inactive and G9a inh inactive.
Screening CCc1sc(-c2cc3cccc(OC)c3oc2=O)nc1-c1ccccc1 returned JMJD2A Tudor inh inactive and HP1b chromo inh inactive.
For CCCc1nc2ccccc2n1CC(O)COc1ccc(C(=O)OC)cc1 (stereo unspecified) the results were BAZ2B inh inactive, JMJD2A Tudor inh inactive, HP1b chromo inh inactive and G9a inh inactive.
O=C(CCN1CCCCCC1)c1ccccc1 was read as BAZ2B inh inactive, PLK1 PBD inh inconclusive, JMJD2A Tudor inh inactive[11.4 µM], HP1b chromo inh inactive, Sfp inh inactive and G9a inh inconclusive.
`Cc1ccc(-n2ncc3c(Nc4cccc(C(F)(F)F)c4)ncnc32)cc1C` gave BAZ2B inh inactive, JMJD2A Tudor inh inactive, HP1b chromo inh inactive and G9a inh inactive.
C(=N\Nc1nc2ccccc2[nH]1)/c1ccccc1 was read as BAZ2B inh inactive, PLK1 PBD inh inactive, JMJD2A Tudor inh inactive, HP1b chromo inh inactive, Sfp inh inactive and G9a inh inactive[12.7 µM].
Screening O=C(Oc1ccc(N(C(=O)c2ccncc2)S(=O)(=O)c2ccc(Cl)cc2)cc1)c1ccncc1 returned BAZ2B inh inactive, PLK1 PBD inh inactive, JMJD2A Tudor inh inactive, HP1b chromo inh inactive, Sfp inh inactive and G9a inh 50µM.
For Cc1sc(NC(=O)c2ccco2)c(C(=O)c2ccc(Cl)cc2)c1C the results were BAZ2B inh inconclusive, PLK1 PBD inh inconclusive, JMJD2A Tudor inh inconclusive, HP1b chromo inh inconclusive, Sfp inh 40µM and G9a inh 22µM.
For Cc1cc(C)cc(N(C(=O)CNC(=O)c2ccco2)C(C(=O)NC2CCCCC2)c2ccncc2)c1 (stereo unspecified) the results were BAZ2B inh inactive, PLK1 PBD inh inactive, JMJD2A Tudor inh inactive, HP1b chromo inh inactive, Sfp inh inactive and G9a inh inactive.
